Test results reported in paper PMC5540273 (PLoS ONE, 2017).

Columns and labels:
Details in all cases: concentration: 1 μM, replicates: in singlicate; n = 1
TAOK1 = tested on: TAOK1
TAOK2 = tested on: TAOK2
TAOK3 = tested on: TAOK3
TBK1 = tested on: TBK1
TEC = tested on: TEC
TESK1 = tested on: TESK1
TGFBR1 = tested on: TGFBR1
TGFBR2 = tested on: TGFBR2
TIE1 = tested on: TIE1
TIE2 = tested on: T1, TIE2
T1 construct: gene TEK

TLK1 = tested on: TLK1
TLK2 = tested on: TLK2
TNIK = tested on: TNIK
TNK1 = tested on: TNK1
TNK2 = tested on: TNK2
TNNI3K = tested on: TNNI3K
TRKA = tested on: T2, TRKA
T2 construct: gene NTRK1

TRKB = tested on: TRKB
TRKC = tested on: T3, TRKC
T3 construct: gene NTRK3

TRPM6 = tested on: TRPM6
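Also: KINOMEscan kinase panel screen.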

Structure (SMILES)	%Inh (TAOK1) [%]	%Inh (TAOK2) [%]	%Inh (TAOK3) [%]	%Inh (TBK1) [%]	%Inh (TEC) [%]	%Inh (TESK1) [%]	%Inh (TGFBR1) [%]	%Inh (TGFBR2) [%]	%Inh (TIE1) [%]	%Inh (TIE2) [%]	%Inh (TLK1) [%]	%Inh (TLK2) [%]	%Inh (TNIK) [%]	%Inh (TNK1) [%]	%Inh (TNK2) [%]	%Inh (TNNI3K) [%]	%Inh (TRKA) [%]	%Inh (TRKB) [%]	%Inh (TRKC) [%]	%Inh (TRPM6) [%]
CC(C)c1ccc(O)cc1Nc1ccnc2ccc(C(F)(F)F)cc12 [GW482059]	0	0	4	0	0	0	0	15	13	0	0	0	0	0	0	71	12	11	37	1
O=C(Nc1n[nH]c2nc(-c3ccco3)c(Br)cc12)C1CCN(Cc2ccccc2)C1.O=C(O)[C@H](O)[C@@H](O)C(=O)O (stereo not drawn) [SB-742034]	0	0	10	18	8	23	0	21	0	17	5	6	17	13	6	0	48	17	0	1
c1ccc(-c2ccnc3[nH]ccc23)cc1 [SB-693578]	0	0	0	11	5	43	0	10	0	0	7	0	8	0	9	11	22	67	37	0
COc1cccc(C2=C(Nc3cc(Cl)c(O)c(Cl)c3)C(=O)NC2=O)c1 [SB-390767]	69	0	29	0	1	0	0	30	0	0	0	0	0	23	26	13	0	0	0	15
CCCCc1nn2ncccc2c1-c1ccnc(NC2CC2)n1 [GW684374]	0	0	0	7	3	13	29	7	0	0	15	7	0	0	0	0	0	6	0	25
CCc1ccc(-c2ccc3c(c2)-c2n[nH]cc2S(=O)(=O)N3C)cc1	0	27	0	0	0	15	0	0	0	20	28	0	9	34	0	0	0	0	0	0
O=C(Nc1n[nH]c2nc(-c3cccs3)c(Br)cc12)C1CC1 [SB-735297]	10	0	0	33	0	19	0	0	0	12	5	0	17	33	0	98.6	6	41	17	18
CS(=O)(=O)CCNCc1nc(-c2ccc3ncnc(Nc4ccc(OCc5ccccc5)c(Cl)c4)c3c2)cs1.Cl [GW582764]	0	0	0	0	0	19	58	0	0	0	0	0	0	4	14	0	0	41	54	0
O=C(Nc1n[nH]c2cc(-c3ccsc3)ccc12)C1CC1 [SB-732932]	64	8	26	9	32	9	0	0	11	11	0	0	61	0	8	0	87	39	38	0
CC(=O)c1c(C)c2cnc(Nc3ccc(N4CCNCC4)cn3)nc2n(C2CCCC2)c1=O	0	0	0	4	0	12	3	0	0	0	0	0	0	0	7	0	0	0	0	0
Cc1cccc2c(-c3ccncn3)c(-c3ccc(F)cc3)nn12 [GW515532]	0	0	0	0	0	17	0	23	14	0	6	0	8	0	0	0	2	0	7	0
COc1ccc(Nc2nccc(-c3ccc(NC(=O)c4cc5cc(F)ccc5[nH]4)cc3)n2)cc1 [GSK1229496]	0	0	0	11	0	7	9	0	0	0	23	0	0	47	0	0	9	13	0	0
Cl.Cl.Cl.N#Cc1ccc(CCNc2nccc(-c3cccc(CN4CCNCC4)c3)n2)cc1 [GSK2137462]	0	2	0	19	0	11	0	0	2	0	9	3	3	4	5	18	56	0	0	0
O=C1NC(=O)C(c2ccc(Cl)cc2)=C1Nc1cccc(Cl)c1 [SB-317651]	15	2	15	15	0	22	0	8	0	6	12	0	0	0	0	0	23	21	0	0
COC(=O)c1cccc(NC(=O)NC2CCN(c3ccnc(Nc4ccc(OC)cc4)n3)C2)c1 (stereo not drawn) [GSK1379746]	0	0	0	0	14	13	41	0	0	0	0	0	0	0	12	0	34	71	86	11
CN1c2ccc(-c3ccc(C(N)=O)cc3)cc2-c2[nH]ncc2S1(=O)=O	0	28	0	0	0	19	13	11	0	0	36	0	45	24	0	0	0	0	0	13
COc1ccc(-c2coc3ccc(-c4nnc(C)o4)cc23)cc1	0	0	0	30	0	8	3	43	0	40	12	6	0	0	0	0	0	0	0	0
COC(=O)C(Cc1ccccc1)NC(=O)NC1CCN(c2ccnc(Nc3ccc(F)cc3)n2)C1 (stereo not drawn) [GSK1379714]	0	0	0	21	0	16	20	0	16	0	10	0	6	0	4	0	98.2	23	25	0
COC(=O)c1cccc(NC(=O)NC2CCN(c3ccnc(Nc4ccc(F)cc4)n3)C2)c1 (stereo not drawn) [GSK1379725]	0	0	0	0	0	15	0	0	0	0	0	0	0	0	17	2	9	58	82	0
Cn1cnc2c(N)ncnc21 [SKF-97623]	0	0	0	0	0	0	9	2	0	0	74	0	0	3	0	0	56	24	7	0
COc1nccc(-c2c(-c3ccc(F)cc3)ncn2CCCN2CCOCC2)n1 [SB-282852]	0	0	0	19	0	8	20	0	0	33	26	0	0	0	0	0	61	56	13	0
